An excerpt weighted towards active compounds, which were near 3.3% of everything screened.
GAA850 FXN act: increases GAA850 frataxin promoter reporter activity. HEK293 lucGAA850 FXN promoter luciferase reporter, 24 h; percent of 10 µM SAHA response. activation, % at 6 µM. 360,000 tested, 0.56% active. AID 540364;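 active = activation above the average of all compounds screened plus 3 SD, cutoff fixed separately per campaign, cut at about 7.5% in these data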
Statin myotox sup: protects C2C12 myotubes from simvastatin toxicity; ATP luminescence, 48 h; scaled: DMSO 0, geranylgeraniol control 100; rescue of ATP level, % at 7.49 µM; 330,000 tested, 0.78% active; AID 602340;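 active = mean ATP rescue above about 67%, or every replicate alone reaching that limit, limit read from the data, passing the limit was not always enough; inconclusive = no clear call, values can overlap the other calls; inactive = mean under the limit and some replicate under it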;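 also: myotubes were challenged with 10 µM simvastatin during compound exposure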
MITF act: increases MITF-driven TRPM1 promoter luciferase signal. SK-MEL-5 TRPM1-promoter luciferase, 24 h; % of positive control, neutral wells = 0. activation, % at 12.5 µM. 300,000 tested, 0.75% active. AID 588334;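 active = mean activation of at least 80% with every replicate also reaching 80%; inconclusive = mean reaches 80% but some replicate falls short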
esBAF inh: blocks esBAF chromatin remodeling in mouse ES cells; Bmi1-luciferase knock-in reporter, 24 h; 100% = twice the neutral-well signal; reporter increase, % at 12.5 µM; 350,000 tested, 2% active; in the data active = activation above about 40%; inconclusive = no clear call, values can overlap the other calls;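 also: a rise in the Bmi1 reporter signal indicates esBAF inhibition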
Wnt act: activates Wnt/beta-catenin signaling in a reporter cell assay; activator, plate reader; activation, % at 9.35 µM; 300,000 tested, 1.2% active; AID 743398; in the data active = activation above about 30%, passing the limit was not always enough; inconclusive = no clear call, values can overlap the other calls
Of the large screens only hits and unclear results are named; the others gave an inactive call.

COc1cc(C)ccc1OCc1cc(C(=O)N(Cc2c(C)nn(C)c2C)C2CC2)no1	esBAF inh 60.7
Cc1ccc(NC(=O)c2cc3ccccc3o2)cc1Cl	MITF act 104.2, esBAF inh inconclusive
COc1ccc(-c2noc(-c3cccc(Cl)c3)n2)cc1OC	MITF act inconclusive, esBAF inh 49
C#CCn1cnc2c(cnn2-c2ccc(C)c(C)c2)c1=O	esBAF inh 66 (no result: Wnt act)
Cc1noc2ncnc(Sc3ccc(Cl)cc3)c12	Statin myotox sup 134 (no result: Wnt act)
O=C(NC1CCCC1)c1noc2c1CCCCC2	Wnt act 43.5 (no result: Statin myotox sup, MITF act, esBAF inh)
CO[C@H]1CN(C)C(=O)c2ccc(NC(=O)Nc3c(C)noc3C)cc2OC[C@@H](C)NC[C@@H]1C	none (no result: GAA850 FXN act, MITF act, Wnt act)
COCC(=O)N1C[C@H](C)[C@@H](OC)CN(C)C(=O)c2cc(NC(=O)Nc3cccc(F)c3)ccc2OC[C@H]1C	none (no result: GAA850 FXN act, MITF act, Wnt act)
CO[C@H]1CN(C)C(=O)c2cc(NS(=O)(=O)c3ccccc3)ccc2OC[C@@H](C)N(Cc2nccs2)C[C@H]1C	none (no result: GAA850 FXN act, MITF act, Wnt act)
O=C(Nc1ccc(NC(=O)c2cccs2)cc1)c1ccco1	MITF act 97.8, esBAF inh 47.6 (no result: Wnt act)
COc1ccc(CC(=O)Nc2ccc(-c3cn4cccc(C)c4n3)cc2)cc1OC	none (no result: Wnt act)
C[C@H]1CN([C@@H](C)CO)S(=O)(=O)c2ccc(C#CC3(O)CCCC3)cc2O[C@H]1CN(C)C	none (no result: GAA850 FXN act, MITF act, Wnt act)
O=C(CN1C(=O)/C(=C\c2ccco2)SC1=S)Nc1ccc(O)cc1C(=O)O	Statin myotox sup 96
O=C(Nc1ccc(F)cc1)c1nsc(Cl)c1Cl	none (no result: Wnt act)
CC(C)NC(=O)Nc1ccc2c(c1)C(=O)N(C)[C@@H]1CC[C@H](CC(=O)NCC(F)(F)F)O[C@H]1CO2	none (no result: GAA850 FXN act, MITF act, Wnt act)
Cc1ccccc1Nc1nc(N)c2ccccc2n1	Wnt act 40
CCCOC(=O)c1ccc(NC(=O)c2cnccn2)cc1	esBAF inh 59.2 (no result: Wnt act)
O=C(Nc1cccc(C(F)(F)F)c1)c1csc(COCCO)n1	none (no result: MITF act)
Cc1c(NC(=O)c2ccc(Cl)nc2)cccc1-c1nc2cccnc2s1	none (no result: Statin myotox sup, esBAF inh)
CCOC(=O)Nc1ccc2c(C)cc(=O)oc2c1	MITF act 103, esBAF inh 43
O=C(Nc1cccs1)NC1CCCC1	Statin myotox sup 109.0
C[C@H](CO)N1C[C@H](C)[C@H](CN(C)C(=O)Nc2ccnc(N3CCOCC3)c2)OCc2cn(nn2)CCCC1=O	none (no result: GAA850 FXN act, MITF act, Wnt act)
O=C(c1ccccc1-c1nc(-c2ccccc2)no1)N1CCCC1	esBAF inh 56.9
Fc1ccc(CSc2nnc(CN3CCOCC3)n2-c2ccccc2)c(Cl)c1	Statin myotox sup 102.7 (no result: Wnt act)
COC(=O)C1C(=O)c2c([nH]c(C(=O)OC3CCCC3C)c2C)CC1C (stereo not given)	MITF act 98.7, esBAF inh 73.5
COc1ccc(CCC(=O)Nc2ccc(-c3noc(-c4ccc(OC)c(OC)c4)n3)cc2)cc1	esBAF inh 43 (no result: Wnt act)
COc1cccc(S(=O)(=O)N(C)C[C@@H]2Oc3ncc(-c4cccc(C(F)(F)F)c4)cc3C(=O)N([C@H](C)CO)C[C@@H]2C)c1	none (no result: GAA850 FXN act, MITF act, Wnt act)
CCC(=O)Nc1ccc(-c2cc3ccccc3oc2=O)cc1	none (no result: Statin myotox sup, esBAF inh, Wnt act)
COc1ccc(-c2nc(-c3ccc(Br)o3)no2)cc1OC	none
O=C(/C=C/c1cccs1)Nc1ccc(N2CCOCC2)c(S(=O)(=O)Nc2ccccc2Cl)c1	none (no result: Statin myotox sup, esBAF inh)
O=C(OCc1ccccc1)N1CCC2CC1c1ccc(/C=C/CCCCl)cc12 (stereo not given)	esBAF inh 59 (no result: GAA850 FXN act, MITF act)
Cn1c(O)c(C2=c3ccccc3=NC2=O)sc1=Nc1ccc(Cl)cc1	Statin myotox sup 97
CC(C)(C)c1ccc(S(=O)(=O)NCC(=O)Nc2ccc(-c3nc4ccccc4s3)cc2)cc1	esBAF inh 53 (no result: Wnt act)
CN(CC(=O)N1CCCCCC1)S(=O)(=O)c1ccccc1	esBAF inh 57 (no result: MITF act)
CCCC#Cc1ccc2c(c1)O[C@@H](CN(C)C(=O)CC1CC1)[C@H](C)CN([C@@H](C)CO)S2(=O)=O	none (no result: GAA850 FXN act, MITF act, Wnt act)
COc1ccccc1NC(=O)c1oc2ccccc2c1C	esBAF inh 47 (no result: MITF act, Wnt act)
C[C@H]1CN([C@@H](C)CO)S(=O)(=O)c2ccc(-c3ccncc3)cc2O[C@H]1CN(C)C(=O)CC1CC1	none (no result: GAA850 FXN act, MITF act, Wnt act)
Cc1ccc(S(=O)(=O)N(C)C[C@H]2Oc3ccc(NC(=O)NC(C)C)cc3C(=O)N([C@H](C)CO)C[C@@H]2C)cc1	none (no result: GAA850 FXN act, MITF act, Wnt act)
COc1ccc(S(=O)(=O)N2CCOCC2)cc1NC(=O)c1ccc2c(c1)OCCO2	Wnt act 39.8
CCCCn1c(-c2ccoc2C)n[nH]c1=S	Wnt act 43.2 (no result: MITF act)
Cc1ccc(S(=O)(=O)Nc2cccc3c2O[C@@H](CN(C)C(=O)Nc2ccc4c(c2)OCO4)[C@H](C)CN([C@H](C)CO)C3=O)cc1	none (no result: GAA850 FXN act, MITF act, Wnt act)
O=C(CSCc1cccc(Br)c1)N=Nc1c(O)[nH]c2ccccc12	none (no result: Statin myotox sup, MITF act, esBAF inh)
CCCN1CCC(=O)N([C@H](CSc2ccccc2)CC(C)C)CC1	MITF act 92.9
COc1ccc(C(=O)Nc2cc(C)on2)cc1	Wnt act 47
Cc1ccc(C(=O)Nc2ccc3c(c2)nc2n3CCSC2)cc1	Wnt act 33 (no result: MITF act)
CCOc1ccccc1NC(=O)/C(C#N)=C/c1c(C)nn(-c2ccc(F)cc2)c1Cl	none (no result: Statin myotox sup, esBAF inh)
C[C@@H]1CN([C@H](C)CO)S(=O)(=O)c2ccc(-c3ccc(C(=O)N(C)C)cc3)cc2O[C@H]1CN(C)C(=O)C1CC1	none (no result: GAA850 FXN act, MITF act, esBAF inh, Wnt act)
O=C1CCCC(O)=C1N=Nc1ccc2c(c1)OCO2	Wnt act 45.5 (no result: Statin myotox sup, esBAF inh)
CC(=O)NC12CC3CC(C1)CC(C(=O)Nc1nc4ccc(F)cc4s1)(C3)C2	esBAF inh 44.7
COc1ccccc1-c1ccc([C@@H]2[C@@H](C#N)N(C(=O)NC(C)C)[C@@H]2CO)cc1	none (no result: GAA850 FXN act, MITF act, Wnt act)
CSc1nncc(/C(C)=N\Nc2cccc(C)c2)n1	none
c1ccc(Cn2c(-c3ccco3)nc3nc4ccccc4nc32)cc1	MITF act 90.0, Wnt act 37.6 (no result: Statin myotox sup, esBAF inh)
COc1ccc(NC(=O)c2ccc3nccnc3c2)cc1	none
CC=Cc1ccc2n(c1=O)C[C@H]1[C@H](CO)[C@@H](C(=O)OC)N(C(C)=O)[C@@H]21 (mixture of isomers)	none (no result: GAA850 FXN act, MITF act, Wnt act)
OC(c1ccc(F)cc1)c1nc(/C=C/c2ccccc2)cs1 (stereo not given)	esBAF inh 50, Wnt act inconclusive (no result: MITF act)
CN(C)C(=O)c1ccc(-c2cccc(-c3nc(C(=O)N(C)C)cc4c3[C@H](CCO)N([S@@](=O)C(C)(C)C)C4)c2)cc1	none (no result: GAA850 FXN act, MITF act, Wnt act)
C[C@@H]1CCCCO[C@@H](CN(C)S(=O)(=O)c2ccc(F)cc2)[C@H](C)CN([C@H](C)CO)C(=O)c2cc(NC(=O)Nc3ccc4c(c3)OCO4)ccc2O1	none (no result: GAA850 FXN act, Statin myotox sup, MITF act, Wnt act)
CCN(CC)c1ccc(-c2nc3cnccc3n2C)cc1	MITF act 85.4 (no result: Wnt act)
Cc1nc(Nc2nc3ccccc3o2)nc(C)c1C	none (no result: Statin myotox sup, esBAF inh)
CC(C)C#Cc1cnc2c(c1)C(=O)N([C@@H](C)CO)C[C@@H](C)[C@H](CN(C)C(=O)Cc1ccccn1)O2	none (no result: GAA850 FXN act, MITF act, Wnt act)
Cc1c(C(=O)NCc2cccs2)oc2ccc(Br)cc12	esBAF inh 51 (no result: MITF act, Wnt act)

Source: PubChem BioAssay
